The term Inhibition denotes how much of the control response was suppressed. A lower Inhibition goes with a weak effect.

What all share (assay type): functional
The test system of experiment [1] is Plasmodium falciparum. The experiment in a line: GSK_TCMDC: Inhibition of Plasmodium falciparum 3D7 in whole red blood cells, using parasite LDH activity as an index of growth. Test compounds present at 2uM.
Experiment [2] concerns Plasmodium falciparum. The experiment can be described thus: GSK_TCMDC: Inhibition of Plasmodium falciparum Dd2 in whole red blood cells, using parasite LDH activity as an index of growth. Test compounds present at 2uM.
In experiment [3] the test system is HepG2. The experiment in a line: GSK_TCMDC: Percent inhibition of human HepG2 cell line. Test compounds present at 10uM.

The structures appear in SMILES notation.

As for `CC(C)c1ccc(C=CC(=O)N2CCC(CCN3CCC(c4c[nH]c5ccccc45)CC3)CC2)cc1`, the Inhibition in experiment [1] turned out to be 93%; in experiment [2] it was 11%; in experiment [3], 85%.
Taken in the same sequence, the figures for `CN1CCN(c2ccc(-c3cccc(NC(=O)c4ccc5ccccc5c4)c3)nn2)CC1` were 94%, 26% and 17%.
On the same counts, the results for `CN(C)CCNC(=O)NC1CN(c2ncnc3cc(-c4ccccc4)sc23)C1.O=C(O)C(F)(F)F` are 100%, 39% and 7%.
As for `CCC(C)CN1CCCN(c2ccc(NC(=O)c3cccs3)cc2)CC1.O=C(O)C(F)(F)F` (centres undefined), the figures for the Inhibition in experiment [1], in experiment [2] and in experiment [3] were 91%, 95% and 4%, respectively.
Taken in the same sequence, the figures for `Cc1ccc(-n2c(=O)c3cccnc3n2CC(=O)Nc2cccc(C)c2C)cc1` were 96%, 20% and 9%.
On the same counts, the results for `CC(C)N1CCN(C(=O)c2ccc(CN(C)CCCN3CCN(c4cccc(Cl)c4Cl)CC3)s2)CC1.Cl` are 94%, 35% and 74%.
On the same counts, the results for `O=C(/C=C/c1cccs1)NCC(NCCCNc1cc(=O)c2ccccc2[nH]1)c1cc(Br)cc(Br)c1` (centres undefined) are 100%, 58% and 0%.
For `Nc1ncc(-c2cccc(F)c2)cc1-c1nc2cc(F)ccc2[nH]1.O=C(O)C(F)(F)F`, the Inhibition in experiment [1] was determined as 100%; in experiment [2], 88%; in experiment [3] it was 54%.

The record behind these values is ChEMBL document CHEMBL1157539, “Thousands of chemical starting points for antimalarial lead identification” (Nature, 2010).
